Where “and” joins values, the source holds several entries; their conditions need not be identical. Equal entries are not always repeated. Results filed as inconclusive are left out. Calls of active or inactive are those of the source. Unless noted, calls follow the shape of the dose curve; as a rule, active = well fitted cell-killing curve with a large enough effect; inconclusive = small, poorly fitted or top-dose-only effect; inactive = flat fitted curve, though single readings scatter.
How the values were obtained:
[1] = target: Glucocorticoid receptor (Homo sapiens) (UniProt P04150); assay: GR-EFC Redistribution (AID 451; calls by dose curve; also: potency is read from the fitted curve at half-maximal effect); conditions: CHO-K1 GR-EFC translocation, beta-gal luminescence, 2 h
Summary of the method: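 CHO-K1 cells expressing nuclear EA and GR-ED fragments of b-gal; compounds titrated up to 46 uM final, 2 h at 37 C. GR nuclear translocation read as complemented b-gal luminescence after 1 h RT detection.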

[2] = target: Mitogen-activated protein kinase 10 (Mus musculus) (UniProt Q61831); assay: JNK3 AlphaScreen Assay (AID 530; active = well fitted curve in either direction with a large enough effect, not every such curve was filed as active;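 also: kinase came from lysate of stimulated human HepG2 cells; signal reports phosphorylation of biotinylated GST-cJun 1-79 at Ser73 with 10 µM ATP; % is scaled to controls: 0 for no effect and ±100 for the full control effect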); conditions: JNK3 lysate, c-Jun phosphorylation; series mostly up to 57.1 µM
Summary of the method: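 HepG2 lysate (IL-1b/TNFa pre-activated) + biotin-GST-cJun 1-79 + anti-pSer73 cJun; cpd titration, 15 min RT; ATP 10 uM start; Tris pH 7.6, MgCl2, DTT, vanadate; beads in EDTA buffer; AlphaScreen.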

[3] = target: 3',5'-cyclic-AMP phosphodiesterase 4B (Homo sapiens) (UniProt Q07343); assay: qHTS Assay for Inhibitors of PDE-IV (AID 607; active = well fitted activation curve with a large enough effect in the main read-out, with a control signal flat, not every such curve was filed as active; also: potency is read from the fitted curve at half-maximal effect); conditions: HEK293 ACTOne CNG channel cells, membrane potential fluorescence; series mostly up to 22.9 µM
Summary of the method: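 Live HEK293 cells with a modified cyclic nucleotide-gated (CNG) channel report intracellular cAMP via membrane-potential dye fluorescence (ex 535/em 590 nm). Endogenous PDE-IV was targeted. Compounds were tested at up to 22.9 uM final; RO 20-1724 100 uM served as control.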

[4] = Cell Viability - NIH 3T3 (AID 541); conditions: NIH 3T3 cell viability, qHTS; series mostly up to 92.2 µM;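 also: cells exposed to compound for 40 hours; nearly all actives have a fitted effect of over 25% in size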; also: potency is read from the fitted curve at half-maximal effect;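 as to activity change, negative = cytotoxicity: plate controls were DMSO alone for no effect and tamoxifen positive control for full effect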
Summary of the method: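 qHTS format; 40 hr compound exposure, 37 °C; CellTiter-Glo luminescence (cellular ATP) read-out after 20 min at RT. Decrease in ATP = cytotoxicity; AC50 from standard Hill fit.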

[5] = Cell Viability - H-4-II-E (AID 543); conditions: H-4-II-E rat hepatoma viability; series mostly up to 92.2 µM;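 also: cells exposed to compound for 40 hours; nearly all actives have a fitted effect of over 35% in size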; also: potency is read from the fitted curve at half-maximal effect
Summary of the method: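 qHTS, rat hepatoma H-4-II-E, 1500 cells/well; 40 hr compound exposure, 37 °C; CellTiter-Glo ATP luminescence after 20 min RT; AC50 by standard Hill fit.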

[6] = Cell Viability - Renal Proximal Tubule (AID 545); conditions: renal proximal tubule cells viability; series mostly up to 91.7 µM;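 also: cells exposed to compound for 40 hours; nearly all actives have a fitted effect of over 40% in size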; also: potency is read from the fitted curve at half-maximal effect;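 as to activity change, negative = cytotoxicity: 0% = DMSO only and -100% = 100 µM tamoxifen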
Summary of the method: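 Primary rat renal proximal tubule cells (1000/well) were treated with compounds for 40 hr at 37 °C in complete medium. Intracellular ATP was measured by CellTiter-Glo luminescence, and AC50 values came from Hill-equation fits of concentration-response data.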

[7] = Cell Viability - Mesenchymal (AID 546); conditions: mesenchymal cells viability, qHTS; series mostly up to 91.7 µM;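 also: cells exposed to compound for 40 hours before reading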; also: potency is read from the fitted curve at half-maximal effect;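 as to activity change, negative = cytotoxicity: 0% = DMSO only and -100% = 100 µM tamoxifen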
Summary of the method: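 Human renal mesenchymal cells (glomerulus-derived), 1000 cells/well, 5 hr 37 °C pre-incubation; compound 40 hr, 37 °C; CellTiter-Glo, 20 min RT; luminescence; AC50 via Hill equation.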

[8] = Cell Viability - N2a (AID 540); conditions: N2a mouse neuroblastoma cell viability; activity change, negative = cytotoxicity: at 92.2 µM (top of the series); also: nearly all actives have a fitted effect of over 45% in size; also: potency is read from the fitted curve at half-maximal effect;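 as to activity change, negative = cytotoxicity: plate controls were DMSO alone for no effect and tamoxifen control for full effect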
Summary of the method: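 N2a mouse neuroblastoma, 1500 cells/well, 5 hr settle; compound 40 hr, 37 °C; CellTiter-Glo 20 min RT; luminescence; Hill-fit AC50.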

[9] = Cell Viability - SH-SY5Y (AID 544); conditions: SH-SY5Y neuroblastoma cell viability; series mostly up to 92.2 µM;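 also: cells exposed to compound for 40 hours; nearly all actives have a fitted effect of over 55% in size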; also: potency is read from the fitted curve at half-maximal effect
Summary of the method: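 SH-SY5Y, 1500 cells/well, 5 hr pre-incubation 37 °C; cpd 40 hr 37 °C; CellTiter-Glo 20 min RT; luminescence (ATP) read. qHTS concentration-response, Hill fit → AC50. Tamoxifen, doxorubicin as positive controls.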

[10] = target: Glucocorticoid receptor (Homo sapiens) (UniProt P04150); assay: GR-GFP Redistribution (AID 450;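 active = compounds whose dose series gives a full or clear partial fitted curve of increased nuclear translocation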; also: potency is read from the fitted curve at half-maximal effect); conditions: U2OS GR-GFP nuclear translocation, laser cytometry, 2 h

Sequence of Glucocorticoid receptor (Homo sapiens) (P04150 whole entry, looked up, the tested form may be a part): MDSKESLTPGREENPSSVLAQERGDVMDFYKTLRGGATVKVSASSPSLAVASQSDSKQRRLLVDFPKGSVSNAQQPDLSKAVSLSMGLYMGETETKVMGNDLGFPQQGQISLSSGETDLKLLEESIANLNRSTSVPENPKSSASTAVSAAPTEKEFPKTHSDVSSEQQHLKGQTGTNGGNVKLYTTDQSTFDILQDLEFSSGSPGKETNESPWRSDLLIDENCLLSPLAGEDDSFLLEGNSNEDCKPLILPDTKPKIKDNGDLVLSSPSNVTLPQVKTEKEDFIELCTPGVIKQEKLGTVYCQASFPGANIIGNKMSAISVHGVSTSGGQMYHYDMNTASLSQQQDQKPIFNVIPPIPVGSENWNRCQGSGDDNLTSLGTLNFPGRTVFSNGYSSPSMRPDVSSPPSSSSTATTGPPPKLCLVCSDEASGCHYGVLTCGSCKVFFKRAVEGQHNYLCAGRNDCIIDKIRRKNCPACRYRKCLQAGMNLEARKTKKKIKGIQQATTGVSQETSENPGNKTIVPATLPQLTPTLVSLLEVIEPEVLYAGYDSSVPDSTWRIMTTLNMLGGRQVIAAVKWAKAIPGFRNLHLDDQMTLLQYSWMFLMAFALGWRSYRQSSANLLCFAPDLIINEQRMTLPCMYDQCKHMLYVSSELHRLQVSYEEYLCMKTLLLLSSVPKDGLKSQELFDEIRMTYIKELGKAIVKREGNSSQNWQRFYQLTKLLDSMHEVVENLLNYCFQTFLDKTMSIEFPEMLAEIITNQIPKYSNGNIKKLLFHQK
Sequence of 3',5'-cyclic-AMP phosphodiesterase 4B (Homo sapiens) (Q07343 whole entry, looked up): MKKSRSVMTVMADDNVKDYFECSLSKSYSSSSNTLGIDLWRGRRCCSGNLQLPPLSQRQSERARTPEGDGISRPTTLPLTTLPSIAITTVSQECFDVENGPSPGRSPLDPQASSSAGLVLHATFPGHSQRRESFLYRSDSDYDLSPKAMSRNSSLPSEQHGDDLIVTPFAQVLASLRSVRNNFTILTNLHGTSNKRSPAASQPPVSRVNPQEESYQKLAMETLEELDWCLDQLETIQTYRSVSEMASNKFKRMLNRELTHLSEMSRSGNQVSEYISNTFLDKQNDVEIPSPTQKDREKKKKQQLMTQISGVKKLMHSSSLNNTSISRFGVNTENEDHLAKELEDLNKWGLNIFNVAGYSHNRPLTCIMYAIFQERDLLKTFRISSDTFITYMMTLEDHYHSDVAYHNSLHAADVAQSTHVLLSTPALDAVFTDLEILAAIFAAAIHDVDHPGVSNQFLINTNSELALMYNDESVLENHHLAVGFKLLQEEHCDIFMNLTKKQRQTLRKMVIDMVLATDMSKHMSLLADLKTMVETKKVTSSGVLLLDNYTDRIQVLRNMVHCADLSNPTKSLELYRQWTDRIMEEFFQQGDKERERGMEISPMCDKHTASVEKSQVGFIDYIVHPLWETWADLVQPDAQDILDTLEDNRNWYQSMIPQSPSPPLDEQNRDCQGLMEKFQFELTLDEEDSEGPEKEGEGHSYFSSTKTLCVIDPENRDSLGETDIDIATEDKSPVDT

CCCN1CCO[C@@H]2c3cc(O)ccc3OC[C@@H]21
inactive: Potency [1] > 46 µM | outcome [2] | Potency [3]

Nc1ccc(Cl)cc1N
active: Potency [4] 0.631 µM
inactive: outcome [2] | Potency [5] | Potency [6] | Potency [7]

C[C@]12N[C@H](Cc3ccccc31)c1ccccc12
inactive: outcome [2] | Potency [3]

CCOP(=O)(NC(C)C)Oc1ccc(SC)c(C)c1 (stereo unspecified)
inactive: outcome [2] | activity change, negative = cytotoxicity [8] -29.1% | Potency [5] | Potency [6] | Potency [7]
active: Potency [9] 12.6 µM

Cc1cc(O)ccc1Cl
inactive: outcome [2] | activity change, negative = cytotoxicity [8] -7.18% | Potency [4] | Potency [5] | Potency [9] | Potency [6] | Potency [7]

O=S(=O)(c1ccc(Cl)cc1)c1ccc(Cl)cc1
inactive: activity change, negative = cytotoxicity [8] -29.1% | Potency [5] | Potency [9] | Potency [6] | Potency [7]

C1CCC(NC2CCCCC2)CC1
inactive: outcome [2] | activity change, negative = cytotoxicity [8] 3.55% and 8.48% | Potency [4] | Potency [5] | Potency [9] | Potency [6] | Potency [7]

CCOCCOC(C)=O
inactive: outcome [2] | activity change, negative = cytotoxicity [8] -15.1% | Potency [4] | Potency [5] | Potency [9] | Potency [6] | Potency [7]

c1cc2ccc3cccc4ccc(c1)c2c34
inactive: activity change, negative = cytotoxicity [8] 2.91% | Potency [4] | Potency [5] | Potency [9] | Potency [6] | Potency [7]

Nc1ccc(Cl)cc1
inactive: outcome [2] | activity change, negative = cytotoxicity [8] -1.41% | Potency [4] | Potency [5] | Potency [9] | Potency [6] | Potency [7]

C=CC(=O)NCNC(=O)C=C
inactive: outcome [2] | activity change, negative = cytotoxicity [8] 2.37% | Potency [4] | Potency [5] | Potency [9] | Potency [6] | Potency [7]

Cn1cnc(CCN)c1
inactive: Potency [10] > 46 µM | Potency [1] > 46 µM | outcome [2] | Potency [3]

NCCc1c[nH]c2ccccc12
inactive: Potency [10] > 46 µM | Potency [1] > 46 µM | outcome [2] | Potency [3]

O=C(O)C(Cl)Cl
inactive: outcome [2] | activity change, negative = cytotoxicity [8] 2.37% | Potency [4] | Potency [5] | Potency [9] | Potency [6] | Potency [7]

CCCCCCCCc1ccc(O)cc1
inactive: outcome [2] | activity change, negative = cytotoxicity [8] -16.1% | Potency [4] | Potency [5] | Potency [9] | Potency [6] | Potency [7]

CN(C)[C@@H]1C(=O)C(C(N)=O)=C(O)[C@@]2(O)C(=O)C3=C(O)c4c(O)cccc4[C@@](C)(O)[C@H]3[C@H](O)[C@@H]12
inactive: outcome [2] | activity change, negative = cytotoxicity [8] 0.531% | Potency [4] | Potency [5] | Potency [9] | Potency [6] | Potency [7]

O=[N+]([O-])c1c(Cl)c(Cl)cc(Cl)c1Cl
inactive: outcome [2] | activity change, negative = cytotoxicity [8] 3.06% | Potency [5] | Potency [9] | Potency [6] | Potency [7]

Nc1ccc(Sc2ccc(N)cc2)cc1
inactive: outcome [2] | activity change, negative = cytotoxicity [8] -14% | Potency [4] | Potency [9] | Potency [6] | Potency [7]

COc1ccc2c(c[n+](C)c3c4cc5c(cc4ccc23)OCO5)c1OC
inactive: Potency [1] > 46 µM | outcome [2] | Potency [3]

CCCCOC(=O)c1ccccc1C(=O)OCc1ccccc1
inactive: activity change, negative = cytotoxicity [8] -9.01% | Potency [4] | Potency [5] | Potency [9] | Potency [6] | Potency [7]

Nc1ccc([N+](=O)[O-])cc1
inactive: outcome [2] | activity change, negative = cytotoxicity [8] 0.412% | Potency [4] | Potency [5] | Potency [9] | Potency [6] | Potency [7]

CC(C)(O)C(=O)Nc1ccc([N+](=O)[O-])c(C(F)(F)F)c1
inactive: outcome [2] | Potency [9] | Potency [6] | Potency [7]
active: activity change, negative = cytotoxicity [8] -95.6%

OCCCBr
inactive: outcome [2] | activity change, negative = cytotoxicity [8] 9.77% | Potency [4] | Potency [5] | Potency [9] | Potency [6] | Potency [7]

CCCCC(CC)COC(=O)c1ccccc1C(=O)OCC(CC)CCCC (stereo unspecified)
inactive: activity change, negative = cytotoxicity [8] -29.3% | Potency [5] | Potency [9] | Potency [6] | Potency [7]

COC(C)(C)CCCC(C)C/C=C/C(C)=C/C(=O)OC(C)C (stereo unspecified)
inactive: outcome [2] | activity change, negative = cytotoxicity [8] -12% | Potency [4] | Potency [5] | Potency [9] | Potency [6] | Potency [7]

CC(=O)[O][Hg][c]1ccccc1
active: Potency [8] 10 µM | Potency [4] 0.0631 µM | Potency [5] 2 µM | Potency [9] 0.126 µM | Potency [6] 0.631 µM | Potency [7] 2 µM
inactive: outcome [2]

CN(C)NC(=O)CCC(=O)O
inactive: outcome [2] | activity change, negative = cytotoxicity [8] -4.24% | Potency [4] | Potency [5] | Potency [9] | Potency [6] | Potency [7]

O=[N+]([O-])c1cc([N+](=O)[O-])c2ccccc2c1
inactive: activity change, negative = cytotoxicity [8] -22.1% | Potency [4] | Potency [9] | Potency [6] | Potency [7]

COc1ccc(C(c2ccc(OC)cc2)C(Cl)(Cl)Cl)cc1
inactive: Potency [4] | Potency [7]

O=C(O)COc1ccccc1
inactive: outcome [2] | activity change, negative = cytotoxicity [8] -9.54% | Potency [4] | Potency [5] | Potency [9] | Potency [6] | Potency [7]

O=[N+]([O-])c1c2ccccc2cc2ccccc12
inactive: outcome [2] | activity change, negative = cytotoxicity [8] -0.277% | Potency [4] | Potency [5] | Potency [6] | Potency [7]

C[C@@H]1O[C@H](C[N+](C)(C)C)C[C@H]1O
active: Potency [3] 3.16 µM
inactive: Potency [10] > 46 µM | Potency [1] > 46 µM | outcome [2]

— PubChem BioAssay (NCATS)
